Measurements published in PubChem BioAssay (NCATS).
Records with an inconclusive call do not appear. Activity calls are given as the source filed them. Unless noted, the rule behind the calls is not given here.

Experiments:
[1] = qHTS profiling of the MIPE4 collection as inhibitors of Plasmodium falciparum (3D7) proliferation (AID 743344);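 note: scaled between DMSO vehicle wells and 0.29 µM artemisinin as full inhibition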; details: P. falciparum 3D7 in erythrocytes, SYBR Green DNA fluorescence, 72 h; at 28.5 µM unless noted
Method in brief: (§1)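 Parasite DNA was quantified by SYBR Green I fluorescence (ex 485, em 535 nm) after overnight lysis in saponin/Triton buffer at room temperature. Cultures at 0.3% parasitemia and 2.5% hematocrit were first exposed to compound for 72 h at 37 C; signals were normalised to artemisinin (0.29 uM) and vehicle wells.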

[2] = qHTS profiling of the MIPE4 collection as inhibitors of Plasmodium falciparum (DD2) proliferation (AID 743345); details: P. falciparum Dd2 in erythrocytes, SYBR Green DNA, 72 h; at 28.5 µM unless noted
Method in brief: as §1

[3] = qHTS profiling of the MIPE4 collection as inhibitors of Plasmodium falciparum (DD2) proliferation (Rep 2) (AID 743346); details: P. falciparum Dd2 in erythrocytes, SYBR Green DNA, 72 h; at 28.5 µM unless noted
Method in brief: as §1

[4] = qHTS profiling of the MIPE4 collection as inhibitors of Plasmodium falciparum (HB3) proliferation (AID 743347);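 note: plate controls were DMSO vehicle wells for no effect and artemisinin wells for full effect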; details: P. falciparum HB3 in erythrocytes, SYBR Green DNA, 72 h; at 28.5 µM unless noted
Method in brief: as §1

[5] = High-throughput drug toxicity screening in the BPDCN cell line Gen2.2 (AID 1224824); details: Gen2.2 BPDCN cells; at 45.8 µM (top of the series) unless noted;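 note: cells exposed to compounds for 48 h before reading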
Method in brief: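 Gen2.2, 500 cells/well, phenol red-free RPMI/10% FBS/Pen-Strep; 48 h cpd, 37 °C/5% CO2; CTG lum, 15 min RT. Norm: DMSO = 100%, bortezomib 9.2 uM final = 0%.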

[6] = High-throughput drug toxicity screening in the BPDCN cell line Cal-1 (AID 1224825); details: Cal-1 BPDCN cell viability, qHTS; at 45.8 µM (top of the series) unless noted
Method in brief: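 CellTiter-Glo luminescence after 48 h compound exposure; percent activity scaled with DMSO as 100% and bortezomib (9.2 uM final) as 0%. Cal-1 cells seeded at 500/well in RPMI, 10% FBS, no phenol red.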

[7] = qHTS assay for small molecule agonists of the antioxidant response element (ARE) signaling pathway measured by Nrf2-dependant transcriptional activity (AID 720636; active = well fitted curve in the direction sought with a large enough effect in the repeat runs; an effect the other way counts as inactive or inconclusive; note: % of control where 0% means no effect)
Method in brief: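 ARE-luc HepG2 cells carrying an Nrf2-responsive luciferase reporter, in medium with 1% dialyzed FBS, exposed to compound for 16 hr at 37 C, 5% CO2. Luminescence read 30 min after ONE-Glo addition.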

[8] = qHTS assay for small molecule agonists of the antioxidant response element (ARE) signaling pathway measured by Nrf2-dependant transcriptional activity - cell viability counter screen (AID 720653; active = well fitted curve in the direction sought with a large enough effect in the repeat runs; an effect the other way counts as inactive or inconclusive; note: % is set by controls: 0 for no effect and ±100 for the full control effect); details: ARE-bla HepG2 viability, CellTiter-Glo ATP luminescence, 16 h; stronger effect = lower value
Method in brief: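 ARE-bla HepG2 cells treated with compounds for 16 h at 37C; this counter screen measures viability as intracellular ATP by CellTiter-Glo luminescence after 30 min at room temperature.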

[9] = qHTS assay for cell viability of HEK293 cells (AID 743288; active = well fitted curve in the direction sought with a large enough effect; an effect the other way counts as inactive or inconclusive; note: % is set by controls: 0 for no effect and ±100 for the full control effect; nearly all actives have a fitted effect of over 50% in size); details: ATP luminescence (CellTiter-Glo), 18 h, stronger effect = lower value
Method in brief: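 Quantitative high-throughput screen: compounds were pinned onto parental HEK293 cells (2,000 per well) after a minimum 5 h settling at 37 C, incubated 18 h at 37 C, and intracellular ATP measured by luciferase luminescence.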

[10] = qHTS assay for cell viability of the p53RE-bla HCT-116 cell line (AID 743292; active = well fitted curve in the direction sought with a large enough effect; an effect the other way counts as inactive or inconclusive; note: % is set by controls: 0 for no effect and ±100 for the full control effect; nearly all actives have a fitted effect of over 55% in size)
Method in brief: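 CellSensor p53RE-bla HCT-116 cells (4,000/well) pre-incubated 5 h at 37 C, then exposed to compounds in DMSO for 16 h at 37 C. Viability read as ATP content by CellTiter-Glo luminescence after 30 min at room temperature.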

[11] = qHTS Assay for Identifying Gametocytocidal Compounds (AID 743244; active = well fitted curve in the direction sought with a large enough effect; an effect the other way counts as inactive or inconclusive; note: potency is the fitted concentration of half-maximal effect;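 for max response: % is set by controls: 0 for no effect and ±100 for the full control effect; actives lower the fluorescent signal which means gametocytes are killed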); details: P. falciparum 3D7 stage III-V gametocytes, alamarBlue, 72 h; max response: stronger effect = lower value
Method in brief: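 Fluorescence at Ex 525/Em 598 nm, recorded 24 h after alamarBlue addition, reports residual metabolic activity of 3D7 gametocytes (stages III–V) following 72 h compound exposure at 37 °C, 5% CO2.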

[12] = qHTS profiling for inhibitors of Plasmodium falciparum (3D7) proliferation (AID 743322);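 note: infected erythrocytes exposed to compound for 72 h before lysis; 100% = DMSO vehicle wells and 0% = 0.29 µM artemisinin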; details: P. falciparum 3D7 proliferation; at 28.7 µM (top of the series)
Method in brief: as §1

[13] = qHTS profiling for inhibitors of Plasmodium falciparum (DD2) proliferation (AID 743323); details: lower = more inhibition; at 28.7 µM (top of the series)
Method in brief: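 P. falciparum Dd2-infected erythrocytes (0.3% parasitemia, 2.5% hematocrit) exposed 72 h at 37 C, 5% CO2. Lysis with SYBR Green, overnight at room temperature, fluorescence 485/535 nm; normalized to 0.29 uM artemisinin and DMSO.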

[14] = qHTS profiling for inhibitors of Plasmodium falciparum (HB3) proliferation (AID 743324; active = well fitted curve in the direction sought with a large enough effect; an effect the other way counts as inactive or inconclusive;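 note: 100% = DMSO vehicle wells and 0% = artemisinin-treated control wells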); details: Plasmodium falciparum HB3 blood-stage proliferation; at 28.7 µM (top of the series)
Method in brief: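 SYBR Green fluorescence (485 ex/535 em) of lysed cultures, incubated overnight at room temperature in the dark, quantifies parasite DNA. Infected erythrocytes at 0.3% parasitemia and 2.5% hematocrit were exposed 72 h; values normalized to DMSO and 0.29 uM artemisinin controls.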

[15] = qHTS assay for measurement of the activity of small molecule inhibitors on Zika virus induced Caspase-3 activity in human iPSC derived neural progenitor cells (hNPCs) (AID 1224857; active = well fitted curve in the direction sought with a large enough effect; an effect the other way counts as inactive or inconclusive; note: % of control where 0% means no effect; nearly all actives have a fitted effect of over 65% in size)
Method in brief: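 Zika virus (2 FFU/cell) infection of human iPSC-derived NPCs, 6 h, following 1 h compound preincubation. Read-out: Caspase-Glo 3/7 luminescence.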

Compound	parasite growth, % of DMSO control [1]	parasite growth remaining, % of DMSO control (lower = more inhibition) [2]	parasite growth, % of control (lower = inhibition) [3]	growth, % of control [4]	cell viability, % of control (lower = more cytotoxic) [5]	viability (% of control) [6] [%]	outcome [7]	max response [8]	max response [9]	outcome [10]	max response [11]	remaining parasite growth % (stronger effect = lower value) [12] [%]	activity, percent of control [13] [%]	remaining proliferation (% of control), lower = more inhibition [14] [%]	Potency [15]	Potency [11]
NC(=O)c1cccc2cn(-c3ccc([C@@H]4CCCNC4)cc3)nc12	12.4%	11.3%	25.3%	6.74%	116%	5.94										
COc1cc(-c2nn(C3CCC(N4CCN(C(C)=O)CC4)CC3)c3ncnc(N)c23)ccc1NC(=O)c1cc2ccccc2n1C (stereo unspecified)	5.39%	12.1%	20.7%	7.32%	34.5%	9.55										
O=C(O)CCCc1c[nH]c2ccccc12	102%	20.4%	142%	102%	90.6%	32.3	inactive	0.64% (inactive)	-3.33% (inactive)	inactive						
O=C(O)[C@H](Cc1c[nH]c2ccccc12)N1C(=O)c2ccccc2C1=O	99.6% [at 57.5 µM]	98.7% [at 57.5 µM]	77% [at 57.5 µM]	106% [at 57.5 µM]	151% [at 92.2 µM]						33.4% (inactive)	105	104	85.6	inactive	
COc1cc2ncnc(Nc3ccc(F)c(Cl)c3)c2cc1NC(=O)C=CCN1CCCCC1	9.04%	8.26%	11%	6.53%	10%	3.6						-0.218	0.401	0.28		11.8 µM (active)
CN(c1ncccc1CNc1nc(Nc2ccc3c(c2)CC(=O)N3)ncc1C(F)(F)F)S(C)(=O)=O	12.5%	14.1%	30.9%	10.4%	12.1%						3.79% (inactive)	12.7	9.35	5.89	inactive	
O=c1[nH]nc(Sc2ncc([N+](=O)[O-])s2)n1-c1ccc2c(c1)OCCO2	59.7%		60.1%	62.4%	3.22%	2.62						21	65.9	3.82		7.43 µM (active)
CC1(C)O[C@@H]2C[C@@H]3[C@H]4C[C@@H](F)C5=CC(=O)C=C[C@]5(C)[C@@]4(F)[C@@H](O)C[C@]3(C)[C@]2(C(=O)CO)O1	53.6%		53.7%	76%	45.3%	54.5										
CCCCOc1c(C(=O)c2c(F)cc(C)cc2F)cnc2n[nH]cc12	71.2%	98.1%	43.3%	92.5%	8.67%	26.5										
CC(=O)c1c(C)c2cnc(Nc3ccc(N4CCNCC4)cn3)nc2n(C2CCCC2)c1=O	5.54%	6.84%	9.82%	2.45%	8.1%	3.89							4.74	0.446		7.43 µM (active)
